Measured values taken from ChEMBL document CHEMBL4513216, “Probing the Open Global Health Chemical Diversity Library for Multistage-Active Starting Points for Next-Generation Antimalarials” (ACS Infect Dis, 2020).
The whole screen tested about 69,000 compounds, of which about 8,600 (12%) showed an effect of 50% or more. For the sample, strong results were picked, then their nearest neighbours and some compounds at random.

These molecules were tested on Plasmodium berghei (assay: Screen against P. berghei liver stage (PbLuc), transformed with Luciferase, at 10uM). Details: tested at 10 uM.
Assay type: functional, HepG2

Compound	INHIBITION [%]
Cc1cc(C)n(C2CN(c3ncnc4c3CCNCC4)C2)n1	40.5
CNc1nc(C(=O)N2C[C@@H]3CC[C@H]2CN(C2CCOCC2)C3)cs1	12.8
CCOCCN1CCN(Cc2cccc(C(=O)N(C)C)c2)CC1C (stereo not drawn)	-9.37
O=S(=O)(Cc1ccc(Br)cc1)NCCO	28.5
CCC(CNC(=O)c1ccccc1Br)N1CCc2ccccc2C1 (stereo not drawn)	56.4
CO[C@H]1CCN(C(=O)c2ccsc2)[C@@H]2CN(CC3CC3)C[C@H]12	0.112
CC(C)C1CN(C(=O)c2cccs2)CCS1 (stereo not drawn)	29.5
Cc1nc(C)n(CC2CCCN2CCC(=O)NC2CCCC2)n1 (stereo not drawn)	-38.7
O=C1C[C@H]2[C@@H](CCN2C(=O)Cc2cccs2)N1CC1CC1	-38.1
CN(Cc1cnn(C)c1)C(=O)NCCc1ccc2c(c1)OCO2	-24.75
CC1(C)CN(C(CNC2=NCCN2)c2ccc(Cl)cc2)CCO1 (stereo not drawn)	1.84
COCc1noc(C2(c3ccc(F)cc3)CCC2)n1	77.2
c1ccc(C2CN(CCc3ccncc3)CCO2)cc1 (stereo not drawn)	6.12
O=C(CCC(=O)N1CCC(c2noc3cc(F)ccc23)CC1)NC1CC1	10.5
Cc1cc(-c2cc(S(=O)(=O)N3C[C@H](C4CC4)[C@@H](N)C3)c(C)s2)on1	45.3
CCn1cc(NC(=O)C2CCN(Cc3nc(C)c(C)s3)CC2)cn1	55.6
CC(C)CNC(=O)[C@H]1CCS(=O)(=O)[C@@H]2CN(Cc3ccc(F)cc3)C[C@H]12	-0.371
Fc1cccc(CNCC2OCCc3cn(CC4CCOCC4)nc32)c1 (stereo not drawn)	68.4
NC(=O)Cn1c(CO)cnc1SCc1ccccc1Cl	-4.01
COCC(=O)N1CCN(S(=O)(=O)c2ccccc2)[C@@H](C(=O)OC)C1	-33
Cc1nn(C)c(Cl)c1C1CCCN1C(=O)c1ccncc1 (stereo not drawn)	38.5
CCN(CC)S(=O)(=O)c1ccc(C(F)(F)F)cc1C#N	27.6
Cc1nc(C2CCCN(C(=O)CCCn3cccn3)C2)sc1C (stereo not drawn)	-23.9
CCN(CC)S(=O)(=O)N1CCCC1c1nnc2n1CCCCC2 (stereo not drawn)	20.9
Cc1ccccc1CNC(=O)N1C[C@@H]2C[C@H](C(=O)N(C)C)[C@H](C1)O2	5.63
O=C([C@H]1CCCO1)N1CCC2(CCCN(CCOc3ccccc3)C2)C1 (stereo partly drawn)	12.4
Cc1cc2nc(SCC(=O)N3CCCC3)n(-c3ccccc3)c(=O)c2[nH]1	16.6

Compound	INHIBITION [%]
Nc1cc2c(nn1)CCN(C(=O)CC1CCCCC1)C2	50.3
CN(C)C(C)(C)CNCc1c[nH]nc1-c1cc2ccccc2o1	36.9
Cn1ncc2c(N3CCCC4(CCNC4)C3)nc(C(C)(C)C)nc21 (stereo not drawn)	63.8
O=C(Nc1cccnc1)NC1CCN(c2ccccc2OC(F)F)C1 (stereo not drawn)	56.6
CCN(CCNS(=O)(=O)N1CCOCC1)C(=O)OC(C)(C)C	41.3
Cc1ccc(S(=O)(=O)N2CCN(CCC(N)=O)CC2)s1	38.8
Cc1ccc(C2CSCCN2CC(=O)N2CCOCC2)cc1 (stereo not drawn)	15.3
COc1ccc(S(=O)(=O)N2CCc3ccc(F)cc32)cc1C(=O)O	15.3
OC1(CN2CCOC(Cn3cccn3)C2)CCCCC1 (stereo not drawn)	-37.7
O=C(CC1CC1)N1CCn2cc(Cn3cccn3)nc2C1	42.7
CC1(C)CN=C(N2CCN(CCCN3CCOCC3)CC2)S1	89.6
CN(C)C(=O)[C@]12CCCN(CC3CC3)C[C@H]1CN(c1ccccn1)C2	0.618
O=C(Cn1ncc(N2CCCC2)cc1=O)Nc1ccc2nccnc2c1	6.69
O=C(NCc1nncn1C1CC1)c1cccnc1Oc1ccccc1	25.6
Cc1ncnc2c1CCN(c1ccccn1)CC2	-15.6
CC(=O)N1C[C@H]2CC[C@@H](C1)N(S(=O)(=O)c1ccccc1Cl)C2	-7.2
CCN1CCN(C(=O)c2cccc(CN3CCOCC3)c2)CC1	-14.8
CCCNC(=O)c1c(-n2cnnn2)sc2c1CCC2	26.1
Cc1cnn(CC(C)NCc2nc(-c3ccco3)no2)c1 (stereo not drawn)	53.5
COc1ccc(C2SC(C)=Nc3c2c(=O)[nH]n3C2CCCC2)cc1O (stereo not drawn)	-6.09
Cc1nc(N2CCCC2)ncc1-c1cc(O)nc(N2CCN(C)CC2)n1	20.1
CCS(=O)(=O)N(C)C1CCN(C(=O)c2ccc(Cl)cc2)CC1	47.4
O=C(Cn1nc(-c2ccc(F)cc2)oc1=O)NCc1ccncc1	-6.79
COc1ccc(C(=O)NCC2CCCN(C3CCOCC3)C2)c(O)c1 (stereo not drawn)	57.4
COc1cccc(-c2noc(-c3ccc(NCCCN)nc3)n2)c1OC	46.7
NC(=O)CCc1cccc(C2CCNCC2)n1	6.26
